Assay outcomes as filed in PubChem BioAssay.
Pf growth 96h: inhibits malaria parasite growth, 96 h; Potency, µM (series often up to 28.7 µM), for inactives: at the highest dose activity change, negative = inhibition, usual class: inhibitors; hit rate 6.9% among 320,000; P. falciparum luciferase reporter growth, 96 h; note: potency is the fitted concentration of half-maximal effect
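Two-generation exposure (96 h) targets delayed-death phenotype. Reporter parasites carrying integrated firefly luciferase, in red cells at 2% hematocrit and 0.05% parasitemia final, kept at 37 C, 5% CO2; luminescence loss indicates inhibition.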
HCV inhibitor: inhibitors of hepatitis C virus infection; hit rate 3.4% among 340,000; AID 651820; Potency, µM (series often up to 41.8 µM), without a hit: at the top dose activity change, negative = inhibition, usual class: inhibitors; Huh7.5.1 HCVcc-Cre infection, luciferase reporter, 44 h; note: potency is the fitted concentration of half-maximal effect
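Luciferase read-out (15 sec integration) after a 15 min room-temperature substrate step quantifies HCVcc-Cre infection. Cells, 1,000 per well, had compound added 4 h post-plating, then virus at ~0.5 moi, and were cultured 44 h.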
MARV entry inh: Marburg virus entry inhibition | hit rate 1.8% among 300,000 | Marburg virus pseudotyped entry inhibition, cell reporter | Potency, µM (titrated, usually from 37.8 µM), for the others: at the highest dose activity change, negative = inhibition, hits mostly inhibitors; calls by dose curve; tested in HEK293 cells; note: potency is the fitted concentration of half-maximal effect
HCMV inh: inhibitors of human cytomegalovirus | HFF cells, HCMV-luciferase reporter, 72 h; hits give low values | activity change, negative = inhibition, % at 57.5 µM | hit rate 4.5% among 410,000; in the data active = activity change below about -60%; inconclusive = no clear call, values can overlap the other calls; inactive = above about -39%
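Inhibition of viral replication was scored as loss of reporter luminescence in HFFs infected with HCMV-luciferase (MOI 1 PFU/cell) for 72 h; compounds tested at 2 doses, normalized to buffer and Salinomycin controls.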
Pf growth 48h: P. falciparum growth inhibition at 48 hours (one generation); P. falciparum luciferase growth in erythrocytes, 48 h; Potency, µM (top dose mostly 28.7 µM), without a hit: at the top dose activity change, negative = inhibition, usual class: inhibitors; hit rate 5.9% among 310,000; note: potency is the fitted concentration of half-maximal effect
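Luminescence readout; reporter = integrated firefly luciferase in P. falciparum. RBC culture at 2% hematocrit, 0.1% parasitemia final, 37 C/5% CO2; decreased signal taken as growth inhibition.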
Lassa entry inh: blocks Lassa virus binding to or entry into cells; Lassa virus pseudotype entry inhibition, cell reporter; Potency, µM (titrated, usually from 37.9 µM), inactives show at the highest dose activity change, negative = inhibition, hits mostly inhibitors; hit rate 1.2% among 300,000; AID 540256; calls by dose curve; tested in HEK293 cells; note: potency is the fitted concentration of half-maximal effect; nearly all actives have a fitted effect of over 50% in size
* = called active by the depositor; ? = inconclusive; . = no result given; [ ] = remark or other dose. An excerpt weighted towards active compounds, which were near 14% of everything screened. Unless noted, calls come from the whole dose curve; as a rule, active = well fitted inhibition curve with a large enough effect; inconclusive = small, poorly fitted or top-dose-only effect, or another doubt; inactive = no such curve, though single readings can be large or run the other way. % is set by controls: 0 for no effect and ±100 for the full control effect.

SMILES | Pf growth 96h | HCV inhibitor | MARV entry inh | HCMV inh | Pf growth 48h | Lassa entry inh
CNc1ccccc1C(=O)OCC(=O)N1CCc2ccccc2C1 | . | . | . | 27 | . | .
N#CC1=C(SCC(=O)c2ccc(Cl)cc2)NC2=C(C(=O)CCC2)C1c1ccco1 (centres undefined) | 0% | ? | ? | -40 | ? | ?
Cc1cc(Cl)ccc1NC(=O)CN1CCCC1 | -29% | -13% | -5%[46.1 µM] | 6 | -8% | ?
Fc1cc(Cl)ccc1NC1=NCCCCC1 | 14% | -2% | 3%[46.1 µM] | -18 | 19% | 3%[46.1 µM]
COc1cccc(/C=N/NC(=O)c2ccccc2N(Cc2ccccc2)S(=O)(=O)c2ccccc2)c1OC | 12µM* | ? | -27% | -38 | ? | ?
COc1ccc(Cn2c(C)nc3oc4cc(OC)ccc4c(=O)c3c2=O)cc1 | ? | -22% | 10% | -8 | ? | ?
Cc1cc(Cl)c(OCCOCCN2CCC(C)CC2)c(Br)c1 | 12µM* | ? | 6.5µM* | ? | ? | ?
Cc1ccc(NC(=O)Cn2cc(S(=O)(=O)N3CCCC3)c(S(=O)(=O)N3CCCC3)c2)cc1F | . | . | . | 11 | . | 29%[46.1 µM]
CCc1ccc(/C=C2/SC(N3CCOCC3)=NC2=O)cc1 | 2% | -31% | 9%[46.1 µM] | ? | ? | ?
COc1ccc(NC(=O)Cc2ccc(NC(=O)N3CCCCc4ccccc43)cc2)c(OC)c1 | . | . | . | 35 | . | -16%[46.1 µM]
O=C1C2C3C=CC(C4CC34)C2C(=O)N1/N=C/c1ccc(-c2ccc(Cl)cc2[N+](=O)[O-])o1 (centres undefined) | 17% | ? | -6% | 117 | . | ?
CCCOC(=O)c1ccc(S(N)(=O)=O)o1 | 7.4µM* | 30% | 4% | -24 | 9% | 3%
Cn1c(SCC(=O)c2ccccc2)nnc1-c1cnccn1 | 8.3µM* | 5% | ? | 61 | 106% | 0%
COc1cc(C2C3CN(C)CC=C3C(C#N)=C(N)C2(C#N)C#N)ccc1OC(C)C (centres undefined) | ? | -17% | -9% | -15 | ? | 5%
COc1ccc(NC(=O)c2sc3nc4c(cc3c2N)CN(Cc2ccccc2)CC4)c(OC)c1 | . | . | -3%[46.1 µM] | -95* | . | -3%[46.1 µM]
COCOc1c2c(c(OCOC)c3c(OCOC)cccc13)C(=NNS(=O)(=O)c1ccc(C)cc1)C1=C2CCCC1 | . | . | -17%[14.2 µM] | . | . | .
O=[N+]([O-])c1ccc(SCc2ccco2)cc1N1CCOCC1 | -11% | -24% | -16%[46.1 µM] | -25 | ? | 13%[46.1 µM]
CC1(C)SC2[C@@H](N=CN3CCCCCC3)C(=O)N2[C@H]1C(=O)O (some centres undefined) | 17µM* | . | . | . | ? | .
C=C[C@@H](C)[C@](C)(O)c1ccccc1 | . | . | 7%[14.2 µM] | . | . | .
CCOC(=O)C1=C(CP(=O)(c2ccccc2)c2ccccc2)NC(=O)NC1c1ccc(Cl)cc1 (centres undefined) | ? | -6% | -27% | -38 | ? | -12%
CC(C)c1ccc(Nc2c([N+](=O)[O-])c(=O)n(C)c3ccccc23)cc1 | ? | -27% | ? | ? | ? | -10%[46.1 µM]
Cc1ccc(C)c2[nH]c(=O)c(CN(Cc3ccc4c(c3)OCO4)Cc3nnnn3Cc3ccco3)cc12 | ? | ? | ? | -8 | 8.3µM* | ?
COc1ccccc1CNC(=O)/C=C/c1ccc(S(=O)(=O)N2CCOCC2)cc1 | 4.7µM* | -12% | -8%[46.1 µM] | -8 | ? | -4%
O=C1/C(=C/c2ccc([N+](=O)[O-])cc2)Oc2cc(O)ccc21 | 41% | -26% | ? | -89* | 55% | ?
CC1CCc2sc(C(=O)N(C)CC(=O)Nc3ccc(N4CCOCC4)cc3)cc2C1 (centres undefined) | ? | 0% | -3% | -68* | ? | -6%
SMILES | Pf growth 96h | HCV inhibitor | MARV entry inh | HCMV inh | Pf growth 48h | Lassa entry inh
COc1ccc(-n2c(=S)[nH]c3cc(C(=O)N4CCN(c5ccccc5)CC4)ccc3c2=O)cc1 | 2.1µM* | ? | -17%[46.1 µM] | -28 | -9% | 10%[46.1 µM]
Cc1ccc(C)c(OCCn2c(-c3ccc(Cl)cc3)nc3ccccc3c2=O)c1C | . | . | -2%[46.1 µM] | 37 | . | 0%[46.1 µM]
CN(C)c1ccc(NC(=S)Nc2ccc3c(c2)c(=O)n(C)n3-c2ccc(C(C)(C)C)cc2)cc1 | . | . | . | -24 | . | .
COc1cc(C(=O)Nc2nc(-c3ccc(C)cc3)cs2)ccc1OCC(=O)N1CCOCC1 | ? | 11µM* | -2% | -30 | ? | 7%
CN1OC[C@@H]2CN(S(=O)(=O)c3cccc4ccccc34)[C@H](c3ccc(-c4ccccc4)cc3)C[C@@H]21 | . | . | . | -8 | . | .
CCCC(=O)N1CCN(c2nc3ccc(Br)cc3s2)CC1 | -9% | 10µM* | . | -68* | 22% | .
O=C(Nc1nc2ccc(S(=O)(=O)N3CCCCC3)cc2s1)C1CCCO1 (centres undefined) | 10% | 12% | -7%[46.1 µM] | -8 | -12% | ?
Cc1ccccc1C(=O)Nc1ccc2nc(SCC(=O)N(C)c3ccccc3)sc2c1 | . | . | 5%[46.1 µM] | ? | . | ?
COCCNC(=O)c1nn2cccnc2c1Cl | 0% | 14% | 17% | 83 | . | 12%
CCN(c1ccccc1)S(=O)(=O)c1ccc(C(=O)Nc2nnc(-c3ccco3)o2)cc1 | ? | ? | . | -77* | ? | .
Cc1nc2ccc(Cl)cc2[nH]1 | . | 11% | . | 21 | . | .
COc1cc(Nc2nc3ccccc3n3nnnc23)cc(OC)c1OC | ? | -15% | . | 11 | . | .
CCOc1ccc(-c2nc(-c3ccc(OC)cc3)no2)cc1OCC | ? | 7.9µM* | 7% | 1 | 8% | 5%
O=C(C[n+]1cccc2ccccc21)c1ccc(Cl)cc1 | 18% | -10% | . | 78 | . | .
CCn1c(=O)c(C(C)=O)nc2ccccc21 | 19% | -2% | 12% | -66* | 0% | -5%
CCOC(=O)OC(C)OC(=O)[C@@H]1N2C(=O)[C@@H](NC(=O)[C@H](N)c3ccccc3)[C@H]2SC1(C)C (some centres undefined) | 17% | -19% | . | 38 | 10% | .
CCc1nc2ccccc2n1Cc1cc(=O)n2cc(C)ccc2n1 | 1.7µM* | -4% | 7% | 16 | -17% | ?
COc1ccc(C(=O)COc2nc(C)cc(C)c2C#N)cc1 | ? | ? | ? | -64* | ? | -4%
C#CCOCCOCCOCCNc1nc(N2CCN(C(=O)[C@H]([C@@H](C)CC)n3cc(CCCCN)nn3)CC2)nc(N2CCN(C(=O)[C@H](C)n3cc(CCC(=O)O)nn3)CC2)n1 | ? | -1% | 33% | 14 | 11% | -3%
CC1(OC(=O)CCc2ccccc2)C(=O)C=C2C=C(c3ccc(C#N)cc3)N(Cc3ccccc3)C=C2C1=O (centres undefined) | ? | 40% | ? | -18 | ? | .
O=C(Cc1coc2cc(O)ccc12)N1CCN(S(=O)(=O)c2ccc(Br)cc2)CC1 | . | 11µM* | . | -33 | . | .
O=C(Nc1nc2cc3c(cc2s1)OCO3)C1CCCCC1 | 113% | ? | . | 76 | 190% | .
Cc1noc(C)c1COc1ccccc1C(=O)N(C)Cc1ccc(C(C)(C)C)cc1 | 15µM* | ? | . | ? | 12µM* | .
